Test [1] is described as follows: qHTS RealTime-Glo MT Cell Viability Assay in HepG2 cells - 40 hour (AID 1224870). Also: nearly all actives have a fitted effect of over 50% in size. Also: potency is read from the fitted curve at half-maximal effect. In short, it runs like this: (§1)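 Real-time viability: cells seeded at 600 per well together with NanoLuc and cell-permeant prosubstrate, compounds added after 5 h incubation. Luminescence tracked at 0, 8, 16, 24, 32 and 40 h of exposure.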
(In general: Quantitative high-throughput screening tests each substance at several concentrations.)

Test [2] can be described thus: A CellTox Green Cytotoxicity Assay to monitor cytotoxicity in HEK293 cells - 40 hour (AID 1224871). Also: nearly all actives have a fitted effect of over 45% in size. In short, it runs like this:
(§2)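 Homogeneous no-lysis format: HEK293 cell suspension mixed with CellTox Green reagent, seeded, incubated 5 h at 37 C/5% CO2, then dosed by pintool with compound in DMSO.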

Test [3] in a line: qHTS RealTime-Glo MT Cell Viability Assay in HEK293 cells - 16 hour (AID 1224872). Also: top concentration of the series differs between compounds; nearly all actives have a fitted effect of over 50% in size. Summed up:
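HEK293 cells were seeded at 600 cells/well together with NanoLuc luciferase and cell-permeant prosubstrate, preincubated 5 h at 37 C/5% CO2, then given compound in DMSO by pintool. Luminescence from viable-cell prosubstrate reduction was read repeatedly over 40 h.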

Test [4] in a line: qHTS RealTime-Glo MT Cell Viability Assay in HepG2 cells - 8 hour (AID 1224873). Also: nearly all actives have a fitted effect of over 55% in size. In short, it runs like this:
as §1

The nature of test [5]: qHTS RealTime-Glo MT Cell Viability Assay in HEK293 cells - 40 hour (AID 1224874). Also: nearly all actives have a fitted effect of over 50% in size. The following applies: RealTime-Glo luminescence; max response: stronger effect = lower value. Summed up: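 Measured as luminescence from the same continuously cultured HEK293 wells at successive time points (0, 8, 16, 24, 32, 40 h) after compound addition. Reagent present from seeding; dosing at 5 h; incubation 37 C.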

Test [6] can be described thus: A CellTox Green Cytotoxicity Assay to monitor cytotoxicity in HEK293 cells - 24 hour (AID 1224875). Also: series mostly up to about 77 µM; nearly all actives have a fitted effect of over 45% in size. In short, it runs like this: as §2
Test [7] can be described thus: A CellTox Green Cytotoxicity Assay to monitor cytotoxicity in HepG2 cells - 16 hour (AID 1224876). Also: nearly all actives have a fitted effect of over 45% in size. In short, it runs like this:
(§3)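 Fluorescent DNA-binding dye, 600 HepG2 cells/well, 5 h preincubation then compound in DMSO; same plates read at 0–40 h, 37 C.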

A short description of test [8]: qHTS RealTime-Glo MT Cell Viability Assay in HepG2 cells - 32 hour (AID 1224877). Also: nearly all actives have a fitted effect of over 55% in size. Summed up:
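HepG2 cells were seeded at 600 cells/well together with NanoLuc luciferase and a cell-permeant prosubstrate, preincubated 5 h at 37 C/5% CO2, then pin-dosed with compounds in DMSO. Nonlytic luminescence from viable cells was read at each time point.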

Test [9] in a line: A CellTox Green Cytotoxicity Assay to monitor cytotoxicity in HepG2 cells - 40 hour (AID 1224879). Also: nearly all actives have a fitted effect of over 40% in size. Summed up: as §3
Test [10] can be described thus: A CellTox Green Cytotoxicity Assay to monitor cytotoxicity in HepG2 cells - 24 hour (AID 1224878). Also: nearly all actives have a fitted effect of over 45% in size. In short, it runs like this: as §3

Results filed as inconclusive are left out. Values without a mark were called inactive. Activity calls are given as the source filed them. Calls follow the shape of the dose curve; as a rule, active = well fitted curve in the direction sought with a large enough effect in the repeat runs; inconclusive = weak or mixed curves; inactive = no such curve, though single readings can be large; an effect the other way counts as inactive or inconclusive.
% is scaled to controls: 0 for no effect and ±100 for the full control effect.

Take `C#CC(C)(O)CC(C)C` (stereo not given): the Potency result in test [1], in test [2], in [3], in test [6], in [7] and in test [8] was “inactive” in each case. Moreover, the Potency result in test [9] is “inactive”. In addition, the result in [4] was inactive. For the same molecule, the max response in test [5] is 22.3%.

For the molecule `O=C(O)c1ccc[n+]([O-])c1`, the Potency entry in [1], in [2], in [3], in test [6], in [7] and in [8] was “inactive” in each case. Also, the Potency entry in [10] and in test [9] was “inactive” in each case. Moreover, in test [4], the molecule was classed as inactive. In addition, in [5], the max response was 8.34%.

On to `CCC(C(=O)NC(N)=O)c1ccccc1` (stereo not given), for which the Potency entry in test [1], in test [2], in test [3], in [6], in test [7] and in test [10] was “inactive” in each case. Moreover, the Potency result in test [9] is “inactive”. The result in [4] was inactive. In [5], the max response was 5.63%.

For `COc1cccc(OC)c1`, the Potency entry in [1], in test [2], in test [3], in test [6], in test [7] and in test [8] was “inactive” throughout. Besides, the Potency result in test [10] and in [9] was “inactive” each time. Besides, in test [4], the result was inactive. Moreover, the max response in [5] is 0.816%.

For the molecule `N#CC1(O)CCCCC1`, the Potency entry in [1], in test [2], in test [3], in test [6], in [7] and in test [8] was “inactive” throughout. For the same molecule, the Potency result in test [10] and in [9] was “inactive” each time. The molecule was called inactive in test [4]. In test [5], the max response is -16.1%.

In the case of `COC[C@H](c1ccc(C(F)(F)F)cc1)N1CCN(C2(C)CCN(C(=O)c3c(C)ncnc3C)CC2)C[C@H]1C`, the Potency entry in [1], in test [2], in [3], in test [6], in test [7] and in test [10] was “inactive” in each case. Moreover, the Potency result in test [9] is “inactive”. Also, in test [4], the molecule was called inactive. For the same molecule, the max response in test [5] was -19.9%.

For `CC(C)N1C(=O)c2ccccc2C1=O`, the Potency entry in test [1], in test [2], in test [3], in [6], in test [7] and in test [8] was “inactive” in each case. In addition, the Potency entry in test [9] was “inactive”. Besides, the outcome in [4] was inactive. The max response in [5] was 4.79%.

Turning to `COCCOC(=O)CC#N`, the Potency entry in [1], in [2], in test [3], in test [6], in test [7] and in test [8] was “inactive” each time. The Potency result in test [10] and in test [9] was “inactive” throughout. The outcome in [4] was inactive. The max response in [5] is 1.9%.

As for `Cc1ccc(Nc2ccc(O)c3c2C(=O)c2ccccc2C3=O)cc1`, the Potency entry in test [1], in test [2], in [3], in [6], in test [7] and in [10] was “inactive” in each case. The Potency entry in [9] is “inactive”. The call in [4] was inactive. The max response in test [5] was 7.86%.

As to `C=C[Si](OC)(OC)OC`, the Potency entry in [1], in test [2], in [3], in test [6], in test [7] and in test [8] was “inactive” throughout. The Potency result in test [9] is “inactive”. Besides, the molecule was called inactive in [4]. Also, the max response in [5] is 16.1%.

As for `C=C(C)C(=O)OCCC(C)OC(=O)C(=C)C` (stereo not given), the Potency result in test [1], in [2], in test [3], in test [6], in test [7] and in test [8] was “inactive” each time. The Potency result in test [10] and in [9] was “inactive” each time. For the same molecule, in test [4], the result was inactive. In addition, in test [5], the max response is 8.52%.

Regarding `CCCc1ccc(N)cc1`, the Potency result in test [1], in test [2], in test [3], in test [6], in [7] and in test [8] was “inactive” in each case. The Potency entry in [10] and in test [9] was “inactive” in each case. Also, the molecule was called inactive in [4]. In addition, the max response in test [5] was -1.79%.

Take `CCO[Si](CCCN=C=O)(OCC)OCC`: the Potency result in test [1], in test [2], in [3], in test [6], in test [7] and in test [8] was “inactive” throughout. In addition, the Potency result in [10] and in test [9] was “inactive” each time. In addition, the call in test [4] was inactive. In test [5], the max response was 0.0382%.

Take `CCCc1ccccc1O`: the Potency entry in test [1], in [2], in [3], in test [6], in test [7] and in test [8] was “inactive” in each case. Further, the Potency result in test [10] and in [9] was “inactive” throughout. Moreover, the outcome in test [4] was inactive. Further, the max response in test [5] is -8.16%.

On to `O=[N+]([O-])c1ccc(CCO)cc1`, for which the Potency result in test [1], in test [2], in test [3], in test [7], in [8] and in [9] was “inactive” throughout. Also, the molecule was called inactive in [4]. Further, in [5], the max response is -7.45%.

Take `O=C(O)c1cccc(C(=O)O)n1`: the Potency entry in test [1], in [2], in test [3], in test [6], in test [7] and in test [10] was “inactive” in each case. For the same molecule, in test [9], the Potency entry was “inactive”. The result in [4] was inactive. Further, the max response in test [5] was -0.906%.

Take `Cc1ccc(N)cc1[N+](=O)[O-]`: the Potency entry in [1], in test [2], in [3], in [6], in test [7] and in test [9] was “inactive” in each case. In [4], the molecule was called inactive. Also, the max response in test [5] is -16.8%.

In the case of `Cc1cc(C)cc(OCC2CNC(=O)O2)c1` (stereo not given), the Potency entry in test [1], in test [2], in test [3], in [7], in test [8] and in [10] was “inactive” throughout. In addition, the Potency entry in test [9] is “inactive”. For the same molecule, in test [4], the call was inactive. In addition, the max response in [5] is 2.49%.

On to `C=C(C)C1CC=C(C)C(O)C1` (stereo not given), for which the Potency entry in [1], in [2], in [3], in [6], in [7] and in [10] was “inactive” each time. For the same molecule, the Potency entry in [9] is “inactive”. Also, the result in [4] was inactive. Besides, in [5], the max response is 9.55%.

As to `C1=C\CC/C=C\CC/C=C\CC/1`, the Potency entry in test [1], in test [2], in [3], in [7], in test [8] and in [10] was “inactive” in each case. Also, the Potency result in test [9] is “inactive”. The molecule was classed as inactive in test [4]. In addition, the max response in test [5] was 24.2%.

Regarding `C[N+](C)(C)CC[N+]1(C)Cc2c(Cl)c(Cl)c(Cl)c(Cl)c2C1`, the Potency in test [1] is 23.9 µM (active). Also, the Potency entry in [2], in [3], in test [6], in test [7], in test [10] and in test [9] was “inactive” each time. Also, the result in [4] was inactive. The max response in test [5] was 7.36%.

The record behind these values is PubChem BioAssay (Tox21).
